Structures are written as SMILES. Screen size: about 310,000 compounds; about 14,000 (4.5%) showed an effect of 50% or more. Effects have a minus sign here. The entries come from a sample that favours strong results as a whole.
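Note: peak tail current of the secondary pulse compared with the same well before compound.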

Sequence of human ether-à-go-go-related gene (hERG) potassium channel (Q12809 whole entry, looked up): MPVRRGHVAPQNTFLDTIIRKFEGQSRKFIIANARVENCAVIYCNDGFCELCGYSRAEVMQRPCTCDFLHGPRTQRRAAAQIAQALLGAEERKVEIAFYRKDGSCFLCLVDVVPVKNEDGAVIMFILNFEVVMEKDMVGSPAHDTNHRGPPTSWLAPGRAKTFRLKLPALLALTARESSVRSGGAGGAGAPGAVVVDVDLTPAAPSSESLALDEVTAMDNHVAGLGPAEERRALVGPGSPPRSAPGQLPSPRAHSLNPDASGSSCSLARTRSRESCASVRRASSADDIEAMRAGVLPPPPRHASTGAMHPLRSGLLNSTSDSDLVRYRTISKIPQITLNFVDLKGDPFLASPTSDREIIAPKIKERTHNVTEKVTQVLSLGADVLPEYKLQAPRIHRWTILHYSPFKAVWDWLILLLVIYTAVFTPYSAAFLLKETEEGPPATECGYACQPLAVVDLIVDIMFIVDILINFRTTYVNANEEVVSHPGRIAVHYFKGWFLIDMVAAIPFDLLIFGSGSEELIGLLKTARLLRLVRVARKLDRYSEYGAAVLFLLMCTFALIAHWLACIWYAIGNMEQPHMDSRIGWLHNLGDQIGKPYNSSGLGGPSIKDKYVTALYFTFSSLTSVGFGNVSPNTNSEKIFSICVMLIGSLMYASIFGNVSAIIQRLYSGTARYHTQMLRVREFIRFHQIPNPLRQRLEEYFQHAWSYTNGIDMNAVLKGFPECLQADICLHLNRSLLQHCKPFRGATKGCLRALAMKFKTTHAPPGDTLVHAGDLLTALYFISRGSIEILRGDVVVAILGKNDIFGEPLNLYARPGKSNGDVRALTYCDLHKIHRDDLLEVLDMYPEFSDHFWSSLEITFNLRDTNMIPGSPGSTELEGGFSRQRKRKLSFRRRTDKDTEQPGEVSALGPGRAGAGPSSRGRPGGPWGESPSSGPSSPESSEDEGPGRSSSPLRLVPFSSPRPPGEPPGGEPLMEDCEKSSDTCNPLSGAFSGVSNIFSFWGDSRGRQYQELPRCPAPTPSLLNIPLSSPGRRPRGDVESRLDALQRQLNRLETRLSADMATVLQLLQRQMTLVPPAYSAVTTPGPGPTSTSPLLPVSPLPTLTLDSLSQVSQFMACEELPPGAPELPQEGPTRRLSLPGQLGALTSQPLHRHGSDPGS

This experiment has as its target human ether-à-go-go-related gene (hERG) potassium channel (human, UniProt Q12809). The experiment in a line: primary screen, population patch clamp on CHO cells stably expressing hERG; higher = less effect of the substance.
On to `COc1ccccc1C(=O)NNC(=O)c1ccccc1Br`, for which the “hERG current change (%, negative = inhibition) at 10uM” value is recorded as 23%.
In the case of `COc1ccc(S(=O)(=O)NNC(=O)c2sccc2-n2cccc2)cc1` it was 2%; in that of `Cc1ccc(-n2ncc3c(SCC(=O)Nc4cc(C)on4)ncnc32)c(C)c1`, 17.9%; in that of `CCC1(C)CC(C(N)=S)CCO1` (stereo not shown), 27.4%.
`COC(=O)Cn1c(=NC(=O)c2cc(OC)c(OC)c(OC)c2)sc2cc(OC)ccc21`: the “hERG current change (%, negative = inhibition) at 10uM” value is recorded as 1.18%.
As for `O=[N+]([O-])c1ccc(Nc2ccc(Cl)cc2)nc1`, the “hERG current change (%, negative = inhibition) at 10uM” value is 21.7%.
As for `O=[N+]([O-])c1ccc(N2CCNCC2)cc1NCC1CCCO1` (stereo not shown), the “hERG current change (%, negative = inhibition) at 10uM” value is -22.1%.
Consider `Cc1ccc(C)c(OCCC(=O)OCC(=O)N2CCN(S(=O)(=O)c3ccc(Cl)cc3)CC2)c1`, for which the “hERG current change (%, negative = inhibition) at 10uM” value is given as -29.8%.
As for `CCN(CC(=O)NCc1ccc(Cl)cc1)C(=O)c1ccc2cc(OC)ccc2c1`, the “hERG current change (%, negative = inhibition) at 10uM” value is 3.72%.
Turning to `Cc1cc(C)c2nc(N3CCC(C(=O)NCCCN4CC(C)CC(C)C4)CC3)sc2c1` (stereo not shown), the “hERG current change (%, negative = inhibition) at 10uM” value is listed as -71.8%.
To `Cc1ccc(CN2CCN(Cc3c(C)nn(C(C)C)c3C)CC2CCO)o1` (stereo not shown) belongs -7.24%.
To `COc1ccc(C2C=C(c3cccs3)Nc3nc(CCCO)nn32)cc1` (stereo not shown) belongs -57.9%.
`COc1ccc(NC(=O)CSc2nnc(-c3ccccc3)n2Cc2ccco2)c(OC)c1`: the “hERG current change (%, negative = inhibition) at 10uM” value is recorded as -26.4%.
In the case of `O=C(Nc1ccc(F)cc1)C1COc2ccccc2O1` (stereo not shown) it was 9.07%; in that of `COc1ccccc1OCCCCN1CCN(C(c2ccccc2)c2ccccc2)CC1.O=C(O)C(=O)O`, -73%.
To `Cc1ccc(OCCSc2nc3ccccc3n2CCC(=O)O)cc1` belongs 9.74%.
Regarding `COC(=O)C1=C(c2ccc(C(C)=O)cc2)C[C@@H]2CC[C@H]1N2C(=O)N1CCCCC1`, the “hERG current change (%, negative = inhibition) at 10uM” value is -16.9%.
`CCCNc1c(NS(=O)(=O)c2ccc(C(C)(C)C)cc2)c(=O)oc2ccccc12`: the “hERG current change (%, negative = inhibition) at 10uM” value amounted to 10.8%.
Consider `O=C(COc1ccc(Cl)cc1)Nc1cccc(S(=O)(=O)NC2=NCCCCC2)c1`, for which the “hERG current change (%, negative = inhibition) at 10uM” value is listed as -42.1%.
As to `CC(C)(C)NS(=O)(=O)c1cc2c3c(c1)CCN3C(=O)CC2`, the “hERG current change (%, negative = inhibition) at 10uM” value is given as 17.4%.
In the case of `NC(=O)C1CCN(C(=O)c2cc3c(s2)CCCCC3)CC1` it was -6.51%; in that of `CCn1nc(C)c(CNCc2cn[nH]c2-c2cc3ccccc3o2)c1C`, -19%; in that of `COc1cccc(NC(=O)CSc2nc3ccccc3n2C)c1`, -16.5%.
For `CSc1ncc(F)c(N(CCO)CCO)n1`, the “hERG current change (%, negative = inhibition) at 10uM” value is listed as 10.5%.
Turning to `Cn1c(CN2CCN(C(=O)c3ccc(F)cc3)CC2)nc2cc([N+](=O)[O-])ccc21`, the “hERG current change (%, negative = inhibition) at 10uM” value is listed as -67.5%.
As for `O=C(Nc1c2c(nc3ccccc13)CCCC2)c1ccccc1Br`, the “hERG current change (%, negative = inhibition) at 10uM” value is on record as 4.09%.
On to `O=C(Cc1ccccc1)N1CCN(C/C=C/c2ccccc2)CC1`, for which the “hERG current change (%, negative = inhibition) at 10uM” value is -19.5%.
For the compound `Cc1ccc(C2(C(F)(F)F)N=C3Sc4cc(C)cc(C)c4N3C(=O)N2)cc1` (stereo not shown), the “hERG current change (%, negative = inhibition) at 10uM” value came out at -4.05%.
Consider `CCc1ccc2nc(NC(=O)Cn3cnc4ccccc4c3=O)sc2c1`, for which the “hERG current change (%, negative = inhibition) at 10uM” value came out at 9.75%.
To `C#C[C@]1(O)CC[C@H]2[C@@H]3CCC4=Cc5nc6nc7ccccc7n6cc5C[C@]4(C)[C@H]3CC[C@@]21C` belongs -56.8%.
Consider `CCCn1ncc(CN2CCC(C(=O)Nc3cccc(-c4cccc(F)c4)c3)CC2)c1C`, for which the “hERG current change (%, negative = inhibition) at 10uM” value is listed as -71.7%.
In the case of `O=C(COC(=O)c1ccccc1C(=O)N1CCN(c2ccc(F)cc2)CC1)NCc1ccccc1`, the “hERG current change (%, negative = inhibition) at 10uM” value was -73.6%.
For the compound `Cc1ccc(N2C(S)=C(C#N)C(=O)NC2c2cccs2)cc1` (stereo not shown), the “hERG current change (%, negative = inhibition) at 10uM” value is on record as 15.2%.
To `Br.c1ccc(-c2ccccc2OCc2nnc3n2CCC3)cc1` belongs 16.3%; to `CC(C)OC(=O)/C(=C/c1ccc2c(c1)c1ccccc1n2C)NC(=O)c1ccccc1`, -1.72%; to `CN1CCN(C(=O)C2CCCN(S(=O)(=O)c3ccc(Cl)cc3)C2)CC1` (stereo not shown), -18.8%.
On to `c1ccc(-n2nnnc2SCc2ccccn2)cc1`, for which the “hERG current change (%, negative = inhibition) at 10uM” value is on record as 7.26%.
As for `CC(C)c1ccc(NC(=O)c2cc3c(=O)n(C)c4ccccc4c3n2C)cc1`, the “hERG current change (%, negative = inhibition) at 10uM” value is given as 6.96%.
As to `Nc1c2c(nc3ccc(Br)cc13)N(C1CCCCC1)CC2.O=C(O)C(=O)O`, the “hERG current change (%, negative = inhibition) at 10uM” value is listed as -70.1%.
For the compound `Cc1cc(C)cc(NC(=O)COC(=O)CC2CCCC2)c1`, the “hERG current change (%, negative = inhibition) at 10uM” value is reported as -0.633%.
Take `O=C(c1cc2c(s1)-c1ccccc1OC2)N1CCN(c2ccccc2)CC1`: the “hERG current change (%, negative = inhibition) at 10uM” value is 8.08%.
As for `c1ccc2c(c1)Sc1ccccc1-n1cnnc1-2`, the “hERG current change (%, negative = inhibition) at 10uM” value was -20.3%.
With `CCOc1ccc(Nc2ncnc(N)n2)cc1`, the “hERG current change (%, negative = inhibition) at 10uM” value was determined as 10.3%.
As to `Cc1ccc(CN2CCCC(CO)(Cc3ccccc3C)C2)s1` (stereo not shown), the “hERG current change (%, negative = inhibition) at 10uM” value was -37.7%.
To `Cc1ccccc1NC(=O)CN(C)S(=O)(=O)c1ccc(-c2ccc(=O)[nH]n2)s1` belongs -78.6%; to `CCCCN1C(N)=NC[C@@H]1C(C)O` (stereo partly shown), 15.9%; to `Cc1ccc(C2CN(c3ccccc3)CC2C(=O)c2ccc(F)cc2)cc1` (stereo not shown), -17%.
To `Cc1ccc(C)c(OCc2cc(C(=O)N3CCOCC3)no2)c1` belongs -3.82%; to `C=CC[C@]12C[C@@H](OC)C(=O)C=C1O[C@@H](c1ccc(OC)c(OC)c1)[C@H]2C`, 14.5%.
